A selection: hits, their analogues and other compounds. The true share with any hit is near 3%.
TRb-SRC2 inh: disrupts binding of human TR beta to SRC2; TRbeta-SRC2 peptide binding, fluorescence polarization; receptor liganded with 1 µM T3; P10828; AID 1469; hit rate 0.065% among 280,000; Potency, µM (doses to about 106 µM), without a hit: top-dose activity change, negative = inhibition, hits mostly inhibitors;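 further: plate controls were bound peptide for no effect and peptide without receptor for full effect; nearly all actives have a fitted effect of over 50% in size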
Target sequence (P10828 whole entry, looked up): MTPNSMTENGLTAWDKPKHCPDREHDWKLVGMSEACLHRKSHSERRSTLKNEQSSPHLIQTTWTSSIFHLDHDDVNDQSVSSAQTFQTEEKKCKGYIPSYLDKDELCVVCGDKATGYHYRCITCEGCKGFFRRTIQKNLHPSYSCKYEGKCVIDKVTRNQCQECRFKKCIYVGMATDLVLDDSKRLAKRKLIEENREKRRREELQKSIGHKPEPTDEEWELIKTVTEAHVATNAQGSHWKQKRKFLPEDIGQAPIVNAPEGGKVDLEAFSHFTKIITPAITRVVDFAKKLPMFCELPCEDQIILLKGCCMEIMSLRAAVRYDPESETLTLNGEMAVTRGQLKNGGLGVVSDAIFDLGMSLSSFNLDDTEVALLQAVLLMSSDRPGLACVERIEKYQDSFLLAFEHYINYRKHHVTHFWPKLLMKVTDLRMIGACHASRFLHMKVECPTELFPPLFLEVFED
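Polarization signal, normalized between peptide-alone and full complex controls, measured compound effects on T3-liganded human TRb LBD (0.6 uM) binding 20 nM Texas Red SRC2 peptide after 5 hr.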
Tau fibril ThT: tau fibrillization inhibition (ThT binding); P10636; recombinant tau K18 P301L, heparin-induced fibrillization, ThT fluorescence; Potency, µM (highest dose often 57.4 µM), for the others: at the top dose activity, negative = inhibition, usual class: inhibitors; hit rate 2.1% among 270,000; further: nearly all actives have a fitted effect of over 55% in size
Target sequence (P10636 561-689 P618L limits assumed): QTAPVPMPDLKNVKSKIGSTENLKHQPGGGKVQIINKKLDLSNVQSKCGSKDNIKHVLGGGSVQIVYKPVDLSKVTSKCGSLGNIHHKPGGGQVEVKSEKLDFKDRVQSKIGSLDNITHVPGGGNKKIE
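K18 P301L tau (15 uM + 0.24 uM Alexa 594-tagged), heparin 20 uM, NaOAc pH 7, 6 h 37 C; ThT 30 uM, 1 h RT, ex 450/em 510 nm.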
Tau fibril FP: tau fibrillization inhibition (FP). hit rate 0.39% among 280,000. AID 1468. Potency, µM (top dose mostly 57.7 µM), for inactives: at the top dose activity, negative = inhibition, most hits filed as inhibitors. K18 P301L tau heparin fibrillization, Alexa594 FP, 6 h. P10636; further: nearly all actives have a fitted effect of over 55% in size
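Steps: dispense K18 P301L tau (15 uM plus 0.24 uM Alexa 594 tracer, final) in pH 7 sodium acetate; add compound; add heparin (20 uM final); incubate 6 hr, 37 C; add ThT (30 uM final); after 1 hr ambient, read FP.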
Tau fluor counter: counter-screen for tau fibril formation inhibitors | Potency, µM (highest dose often 57.7 µM), inactives show at the highest dose activity change, negative = decrease | tau K18 P301L (four-repeat tau fragment) Alexa594 fluorescence, heparin fibrillization | AID 1463 | hit rate 0.93% among 280,000; further: nearly all actives have a fitted effect of over 55% in size
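Human K18 P301L tau (15 uM unlabeled plus 0.24 uM Alexa 594-labeled, final) in 100 mM sodium acetate pH 7 was mixed with compound and 20 uM heparin and incubated 6 hr at 37 C.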
TR SRC2 fluor cs: alters Texas Red total fluorescence, flagging assay interference; Potency, µM (titrated, usually from 106 µM), for the others: at the top dose fluorescence change, negative = quenching; hit rate 0.29% among 280,000; TRb/SRC2 Texas Red total fluorescence interference; AID 1479; active means well fitted curve in either direction with a large enough effect; inconclusive means small, poorly fitted or top-dose-only effect
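Human TRβ ligand-binding domain (0.6 uM) and Texas Red SRC2 peptide (20 nM) in Tris buffer with 1 uM T3 and 5% DMSO were incubated with pinned compound for 5 hr at ambient temperature. Total fluorescence was computed as S + 2P (555/632 nm).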
* = called active by the depositor; ? = inconclusive; . = no result given; ! = not active in a repeat; [ ] = dose if it differs, or a comment. Unless noted, the call rests on the fitted dose curve; in most records, active means well fitted curve in the direction sought with a large enough effect; inconclusive means small, poorly fitted or top-dose-only effect, or another doubt; inactive means no such curve, though single readings can be large; an effect the other way counts as inactive or inconclusive. Unless noted, on the % scale 0 is the no-effect control and ±100 the full control effect; potency means the concentration at half of the fitted maximal effect.

SMILES	TRb-SRC2 inh	Tau fibril ThT	Tau fibril FP	Tau fluor counter	TR SRC2 fluor cs
CC(C)c1ccc(N=Nc2c(O)[nH]c(=O)[nH]c2=O)cc1	-5.9%	.	-8.3%	-9.6%	-3.1%
CCN(CC)c1ccc(N=Cc2c(O)n(-c3ccccc3C)c(=O)[nH]c2=O)cc1	-23.7%	20µM*	0.3%	-30.0%	-0.8%
CC1=NN(c2ccccc2)C(=O)C1=C(C)C	2.8%	11.2µM*	-9.1%	?	1.0%
COC(=O)C1C(O)C(C)C(O)C(C)/C=C\C=C(/C)C(=O)Nc2c(C)c(OC(C)=O)c3c(c2O)C(=O)C(C)=C2OCOC(=C23)/C(C)=C/C(C)(O)C(O)C(C)C1O (configuration not stated)	-9.8%	31.6µM*	?	?	-8.3%
CCNc1nc(NC(C)C)nc(SC)n1	-4.5%[201 µM]	.	.	.	-4.2%[201 µM]
CCc1c(C(=O)OC)ncc2[nH]c3cc(OC)c(OC)cc3c12	0.5%	?	5.9%	15.8µM*[quencher]	-2.7%
CC(C)c1ccc(N2C(=O)NC(=O)/C(=C\C=C\c3ccco3)C2=O)cc1	14.0%	?	?	-3.7%	3.9%
CN1C(=O)C(=Cc2ccccc2OCCOc2ccc([N+](=O)[O-])cc2)C(=O)N(C)C1=O	-1.6%	10µM*	?	?	0.3%
Cc1cccc(N2C(=O)NC(=O)/C(=C\c3cnc(-c4ccccc4)nc3)C2=O)c1	-29.8%[53 µM]	5.4%	4.3%	1.8%	1.26µM*[quencher]
Cc1ccc(N2C(=O)NC(=O)/C(=C\c3ccc([N+](=O)[O-])o3)C2=O)cc1	15.6%	22.4µM*	?	-14.9%	19.4%
c1ccc2c(N3CCNCC3)nsc2c1	2.0%	22.4µM*	?	-22.5%	-2.7%
COc1ccc2c3c([nH]c2c1)C(C)=NCC3	-3.6%	?	3.1%	?	0.1%
NCCc1cc(O)c(O)cc1O	39.8µM*!	7.08µM*	25.1µM*	10µM*[quencher]	4.1%
CC1=NCCc2c1[nH]c1cc(O)ccc21	5.8%	?	-1.6%	17.8µM*![quencher]	2.6%
S=c1[nH]c2cc(Br)cnc2[nH]1	-1.6%	31.6µM*	?	-15.3%	0.8%
O=C1NC(=O)N(c2cccc(Cl)c2)C(=O)/C1=C\c1ccc(Sc2nc3ccccc3[nH]2)o1	?	12.6µM*	?	?	22.4µM*[fluorescent]
CCn1c(NN=O)nc2ccccc21	0.7%[53 µM]	28.2µM*	-1.6%	-11.3%	-2.3%[53 µM]
COC(=O)C(C)Oc1ccc(Oc2ccc(Cl)cc2Cl)cc1 (configuration not stated)	2.9%[201 µM]	.	.	.	1.8%[201 µM]
CCCOC(=O)c1cc2c(cn1)[nH]c1ccccc12	2.7%	?	-16.6%	?	-2.4%
O=C1NCCN1Cc1ccc(Cl)nc1	0.7%[201 µM]	.	.	.	-0.9%[201 µM]
Cn1c(O)c(/C=C2\N=c3ccccc3=C2CCNC(=S)NC2CC2)c(=O)n(C)c1=O	?	11.2µM*	?	-19.0%	-2.4%
CCN(CC)c1ccc(C=C2C(=O)N(C)C(=S)N(C)C2=O)o1	3.2%	10µM*	-11.5%	-1.2%	1.9%
CCCCOCCOC(C)=O	2.2%[201 µM]	.	.	.	0.7%[201 µM]
O=Cc1cccc(Oc2ccccc2)c1	5.1%[201 µM]	.	.	.	-4.7%[201 µM]
CCCN1CCc2cc(O)cc3c2C1Cc1ccc(O)c(O)c1-3 (configuration not stated)	1.4%	15.8µM*	35.5µM*	15.8µM*[quencher]	-4.2%
SMILES	TRb-SRC2 inh	Tau fibril ThT	Tau fibril FP	Tau fluor counter	TR SRC2 fluor cs
O=C1NC(=O)N(Cc2ccc(F)cc2)C(=O)/C1=C\c1ccc([N+](=O)[O-])s1	13.6%	.	0.355µM*	?	2.6%
CCOP(=S)(OCC)Oc1ccc(S(C)=O)cc1 (configuration not stated)	-5.1%[201 µM]	.	.	.	-1.0%[201 µM]
C(=N\NC1=NCCCCC1)/c1c[nH]c2ccccc12	4.6%	.	-11.2%	-4.6%	0.7%
O=C(N/N=C/c1c(O)n(Cc2ccccc2)c(=O)[nH]c1=O)c1ccccc1O	-4.1%	8.5%	?	-5.3%	-8.4%
CC(C)[C@H]1C(=O)N2CCC[C@H]2[C@]2(O)O[C@](NC(=O)[C@@H]3C=C4c5cccc6[nH]cc(c56)C[C@H]4N(C)C3)(C(C)C)C(=O)N12	-4.1%	?	?	?	-2.8%
CC(=O)C(Sc1ncnc2c1nnn2-c1ccc(F)cc1)C(=O)N(C)C (configuration not stated)	5.7%	14.1µM*	?	-15.2%	-2.9%
Cc1cc(C)cc(N2C(=O)NC(=O)/C(=C\c3cccn3-c3ccccc3)C2=O)c1	7.2%	-18.5%	4.1%	0.0%	3.3%
Cc1cccc(-n2c(/C=C\c3cccc(Br)c3)nc3ccccc3c2=O)c1	-3.2%	3.0%	8.5%	8.5%	-2.1%
O=C1NC(=O)C(=Cc2ccccc2OCCOc2ccc([N+](=O)[O-])cc2)C(=O)N1	8.0%	?	?	-15.9%	-1.0%
C=CCN1C(=O)/C(=C/c2cccs2)C(=O)NC1=S	6.6%	?	9.5%	?	-7.4%
CCOP(=O)(OCC)SCSC(C)(C)C	5.7%[201 µM]	.	.	.	-2.3%[201 µM]
CCCCC(CC)CO[N+](=O)[O-] (configuration not stated)	3.9%[201 µM]	.	.	.	-1.2%[201 µM]
Cc1ccccc1C(=O)Nc1sc2c(c1C(=O)O)CCC(C(C)(C)C)C2 (configuration not stated)	3.1%	20µM*	-7.9%	?	-2.5%
O=C(CSc1ncnc2c1nnn2-c1ccc(F)cc1)NCC1CCCO1 (configuration not stated)	2.7%	?	0.0%	-8.4%	-0.1%
S=C(S)N1CCCC1	2.4%	31.6µM*	?	-14.1%	-4.1%
CN(C)c1ccc(/C=C2/C(=O)NC(=O)N(Cc3ccco3)C2=O)cc1	0.0%	?	-17.6%	-11.6%	1.9%
CN1Cc2ccccc2[C@@H]2c3cccc4[nH]cc(c34)C[C@H]21	-3.6%	11.2µM*	?	?	?
COc1cc2c(cc1OC)-c1c(O)c(OC)cc3c1[C@H](C2)N(C)CC3	39.8µM*	5.01µM*	11.2µM*	?	?
O=[N+]([O-])c1cccc2ccccc12	0.8%[201 µM]	.	.	.	-1.8%[201 µM]
CCCCC(CC)COC(=O)Cl (configuration not stated)	1.8%[201 µM]	.	.	.	1.2%[201 µM]
CC1=CC2/C=C(\C)CCC(O)C(O)/C=C/C(=O)C23C(=O)NC(CC(C)C)C3C1C (configuration not stated)	-5.1%	?	-9.2%	-2.5%	1.0%
CCOc1ccc2nc(N=Nc3c(O)[nH]c(=O)[nH]c3=O)sc2c1	5.7%	4.47µM*	1.4%	-17.3%	-25.6%
S=c1[nH]c2ccccc2[nH]1	-4.6%	7.6%	?	8.0%	1.4%
O=P(Oc1ccccc1)(Oc1ccccc1)Oc1ccccc1	-3.6%[201 µM]	.	.	.	-1.9%[201 µM]
CN1CC[C@@]2(C)c3cc(O)ccc3N(C)C12 (some centres not stated)	?	7.08µM*	8.91µM*	?	-9.1%
CCCCC/C=C\C/C=C\C/C=C\C/C=C\CCCC(=O)O	-8.4%	28.2µM*!	?	?	-2.1%
Nc1c(Cl)c(F)nc(OCC(=O)O)c1Cl	-2.3%[201 µM]	.	.	.	-1.6%[201 µM]

Screens: PubChem, National Center for Advancing Translational Sciences (NCATS)
